Assay in all cases: NCI-60 one-dose screen, 48 h (100 = growth as untreated, 0 = no growth, -100 = all killed)
Holding throughout (conditions): 10 µM unless noted

Experiment [1] has as its system NCI-H23 lung.
Experiment [2] concerns NCI-H226 lung.
The test system of experiment [3] is NCI-H322M lung.
Experiment [4] has as its system HOP-62 NSCLC.
Experiment [5] deals with NCI-H460 lung.
Experiment [6] deals with HOP-92 NSCLC.
Experiment [7] relates to NCI-H522 lung.
The test system of experiment [8] is A549/ATCC NSCLC.
Experiment [9] has as its system 786-0 renal.
The subject of experiment [10] is COLO 205 colon.

About 83,000 compounds went through this panel and 20% of them were active in at least one assay; those are over-represented in the sample as a whole.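 For each line, cells grew in 96-well plates with the test compound present at a single concentration for 48 hours.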 A number with no mark means an inactive call. The source made the active and inactive calls. Rule for the calls: active = growth percent below 10; inactive = the rest.

`COc1cc(C2CC(=O)c3c(C)nn(-c4nc5ccccc5[nH]4)c3C2)cc(OC)c1OC` (stereo not given): the growth is 86% in [1]; 65.9% in experiment [2]; 67.8% in experiment [3]; 32.3% in experiment [4]; 73.7% in experiment [5]; -3.61% (active) in experiment [6]. In addition, the growth in experiment [7] is 31.6%; in experiment [8] it was 59.5%; in [9], 23.8%; in [10], 126%.
Turning to `CCN(CC)CCC(=O)Nc1ccc(Cn2nnc3c2C(=O)c2nnn(Cc4ccc(NC(=O)CCN(CC)CC)cc4)c2C3=O)cc1`, the growth in experiment [1] was -24.6% (active); in experiment [2], -49.5% (active); in experiment [3], -75.3% (active); in experiment [4], -34.5% (active); in [5], -29.7% (active); in [6], -44.3% (active). Further, the growth in experiment [7] was -73.5% (active); in experiment [8] it was -58.1% (active); in [9], 88.7%; in experiment [10], -86.7% (active).
In the case of `O=C1c2cc3c(cc2-c2c1c1cc(Cl)c(Cl)cc1c(=O)n2CCCn1ccnc1)OCO3`, the growth was -19.4% (active) in [1]; -3.81% (active) in experiment [2]; 22.9% in experiment [3]; -19.5% (active) in [4]; 6.51% (active) in [5]; 29.5% in experiment [6]. In addition, the growth was 1.51% (active) in experiment [7], 3.18% (active) in [8], -3.17% (active) in [9] and 6.24% (active) in experiment [10].
As for `COc1cnc2c(c1)C(=O)c1c-2n(CCCN2CCCC2)c(=O)c2cc([N+](=O)[O-])ccc12`, the growth was -7.75% (active) in experiment [1]; -79.4% (active) in experiment [2]; -11.9% (active) in experiment [3]; -16.8% (active) in experiment [4]; -60.1% (active) in experiment [5]; 16.4% in experiment [6]. For the same molecule, the growth in experiment [7] is -31% (active); in [8], -44.8% (active); in [9], -90.9% (active); in experiment [10], 2.24% (active).
On to `Nc1ccc(Nc2nccc(-c3ccc4ccccc4c3)n2)cc1`, for which the growth in experiment [1] is 41.2%; in [2] it was 64%; in experiment [3] it was 64.5%; in experiment [4], 44.2%; in [5] it was 17.8%; in experiment [6] it was 65.1%. Further, the growth is 27.6% in [7], 25.5% in experiment [8], 58.7% in experiment [9] and 49.4% in [10].
For `CCN(CC)CCCC(C)Nc1ccnc2c(OC)cccc12` (stereo not given), the growth in [1] was 106%; in experiment [2] it was 111%; in [3], 141%; in experiment [4], 108%; in experiment [5], 125%; in [6], 130%. Further, the growth in experiment [7] is 104%; in experiment [8], 106%; in experiment [9], 113%; in [10], 114%.
Take `Cc1ccc2c(NCCCN(C)C)c3c(C)nn(C)c3nc2c1`: the growth in experiment [1] is 51.6%; in experiment [2], 41.7%; in [3] it was 34.5%; in [4] it was 41.1%; in experiment [5], 8.82% (active); in [6] it was 30%. The growth in experiment [7] is 28.3%; in experiment [8], 13.7%; in [9], 37.1%; in experiment [10], 13.4%.
Take `Oc1ccccc1N=Cc1c(O)ccc2ccccc12`: the growth in experiment [1] was 88.2%; in [2] it was 87.3%; in experiment [3], 82.6%; in [4] it was 83.7%; in experiment [5], 81.3%; in experiment [6], 58.3%. For the same molecule, the growth is 81% in experiment [7], 95.4% in experiment [8], 86.2% in experiment [9] and 108% in [10].
In the case of `Cc1cc2cc3cc(C)c(N(C)C)cc3nc2cc1N(C)C`, the growth is 23.9% in experiment [1]; 54.8% in experiment [2]; 22.3% in [3]; 23.1% in experiment [4]; 8.26% (active) in [5]; -37% (active) in experiment [6]. The growth was -11.7% (active) in [7], 7.53% (active) in experiment [8], 28% in experiment [9] and -23.8% (active) in [10].
With `CN1CCN(c2ccc3nc(-c4ccc5nc(-c6ccc(OCCC(C)(C)C)cc6)[nH]c5c4)[nH]c3c2)CC1`, the growth is -3.61% (active) in experiment [1]; 95.3% in experiment [2]; 40.7% in [3]; 21.5% in [4]; -80% (active) in [5]; 69.6% in experiment [6]. In addition, the growth was -38% (active) in experiment [7], -45.3% (active) in experiment [8], -60.2% (active) in [9] and 5.08% (active) in experiment [10].
For `CCC(c1ccc(O)cc1)C(CC)c1ccc(O)c(F)c1` (stereo not given), the growth in experiment [1] was 77%; in experiment [2] it was 91.6%; in [3], 91.1%; in experiment [4] it was 94.5%; in experiment [5] it was 98.9%; in [6], 59.5%. Also, the growth in [7] was 77.9%; in [8], 89%; in experiment [9], 75.4%; in experiment [10] it was 114%.
For the molecule `COc1ccc(-n2c(C)nc3c(c(C)nn3-c3ccccc3)c2=O)cc1`, the growth in experiment [1] is 18.4%; in [2], 51.3%; in [3], 49.9%; in experiment [4] it was 34.4%; in experiment [5], 3.74% (active); in experiment [6] it was 27.6%. Besides, the growth in experiment [7] was -14% (active); in [8] it was 16.3%; in [9], 27.4%; in experiment [10] it was -45.6% (active).
On to `CCCCCCCCCCCCS(=O)CC(C)O` (stereo not given), for which the growth in experiment [1] was 115%; in [2] it was 110%; in experiment [3], 119%; in [4], 96.1%; in experiment [5] it was 111%; in experiment [6], 90.2%. In addition, the growth in experiment [7] was 95.3%; in experiment [8], 93%; in experiment [9], 102%; in experiment [10] it was 110%.
Turning to `COc1cccc(-n2cc(-c3nc(Nc4cc(C)[nH]n4)c4ccccc4n3)nn2)c1`, the growth was 61.1% in experiment [1]; 49.9% in experiment [2]; 52.2% in [3]; 50.2% in experiment [4]; 44.9% in experiment [5]; 35.8% in [6]. For the same molecule, the growth in experiment [7] was 9.97% (active); in experiment [8], 35.9%; in [9], 51.4%; in experiment [10], 85.8%.

Values taken from PubChem BioAssay (NCI).
